Test results published in PubChem BioAssay (Tox21).
Records with an inconclusive call do not appear. Where a call stands in place of a potency, no number is given. A number with no mark means an inactive call. Activity calls are given as the source filed them. Calls come from the whole dose curve.

Experiment: qHTS assay to identify small molecule agonists of the hypoxia (HIF-1) signaling pathway - cell viability counter screen (AID 1224844); note: nearly all actives have a fitted effect of over 50% in size
Conditions: HRE-bla ME-180 viability, CellTiter-Glo luminescence, 17 h; series mostly up to 76.8 µM; activity change, negative = cytotoxicity: at the top concentration
Description: National Center for Advancing Translational Sciences [NCATS]
NIH Chemical Genomics Center [NCGC]
U.S. Environmental Protection Agency [EPA]
National Institutes of Environmental Health Sciences [NIEHS]
National Toxicology Program [NTP]
U.S. Food and Drug Administration [FDA]
Hypoxia-inducible factor-1 (HIF-1) is the major hypoxia-regulated transcription factor that controls cellular responses to low oxygen concentration. HIF-1 is composed of two subunits: hypoxia responsive HIF-1-alpha and constitutively expressed HIF-1-beta, which is also known as aryl hydrocarbon receptor nuclear translocator. During hypoxic conditions, HIF-1-alpha heterodimerizes with HIF-1-beta and translocates into the nucleus where the HIF-1 complex binds to the hypoxia-response element (HRE) and activates expression of target genes such as VEGF (vascular endothelial growth factor). The HIF-1 pathway is essential to normal growth and development, and is involved in the pathophysiology of cancer, inflammation, and ischemia.
Using a beta-lactamase reporter-gene under control of the hypoxia response element, a cell-based assay [CellSensor(TM) HRE-bla ME-180 from Life Technologies, Carlsbad, CA] was used to measure hypoxia-induced signaling. Tox21 10K library compounds were measured for their ability to induce the reporter gene activity. The cytotoxicity of the Tox21 compound library against HRE-bla ME-180 cell line was tested in parallel by measuring cell viability using CellTiter-Glo assay (Promega, Madison, WI) in the same assay wells.
Tox21 Assay Protocol Summary:
HRE-bla ME-180 cells were dispensed at 2,000 cells per well in 6 uL of assay medium containing 0.5% dialyzed FBS into black wall/clear-bottom 1536-well plates using a Multidrop Combi (Thermo Scientific, Waltham, MA) dispenser. After the assay plates were incubated at 37C and 5% CO2 for 5 hrs, 23 nL of compounds dissolved in DMSO, positive controls or DMSO only was transferred to each well of the assay plate using a Pintool station (Kalypsys, San Diego, CA). The assay plates were incubated at 37C and 5% CO2 for 17 hrs. One uL of LiveBLAzerTM B/G FRET substrate (CCF4-AM) (Life Technologies) was added to each well using a Flying Reagent Dispenser (FRD, Aurora Discovery, San Diego, CA). After 2 hr incubation at room temperature, fluorescence intensity (405 nm excitation, 460 nm and 530 nm emissions) was measured using an Envision plate reader (PerkinElmer, Shelton, CT). For cytotoxicity, 4 ul/well of CellTiter-Glo reagent was added into the assay plates using an FRD. After 30 min incubation at room temperature, the luminescence intensity was measured using a ViewLux plate reader (PerkinElmer).
Potency is the fitted concentration of half-maximal effect.

**Q.** Which Potency does the source give for `CCCCCCCC(=O)OCC(COC(=O)CCCCCCC)OC(=O)CCCCCCC` here?
**A.** Its Potency is “inactive”.

**Q.** With `CCCCNC(=O)NS(=O)(=O)c1ccc(C)cc1` as the compound, how does the Potency read?
**A.** The Potency was “inactive”.

**Q.** Which Potency does the source give for `C/C=C/C=C/C(=O)O` here?
**A.** The Potency was “inactive”.

**Q.** With `COc1ccc2c(c1)c(CC(=O)O)c(C)n2C(=O)c1ccc(Cl)cc1` as the compound, how does the Potency read?
**A.** The Potency was “inactive”.

**Q.** Which Potency does the source give for `CC(C)NCC(O)c1ccc(O)c(O)c1` (stereo not given) here?
**A.** The Potency was “inactive”.

**Q.** Which Potency does the source give for `C[C@](N)(Cc1ccc(O)c(O)c1)C(=O)O` here?
**A.** Its Potency is “inactive”.

**Q.** Which Potency does the source give for `CN(N=O)C(=O)N[C@@H]1[C@@H](O)[C@H](O)[C@@H](CO)O[C@@H]1O` here?
**A.** The Potency was “inactive”.

**Q.** For `Nc1ccc(O)c([N+](=O)[O-])c1`, which “activity change, negative = cytotoxicity” value is on record?
**A.** The value was 1.8%.

**Q.** For `NC(CO)(CO)CO`, which Potency is on record?
**A.** The Potency was “inactive”.

**Q.** For `CCOC(N)=O`, which Potency is on record?
**A.** The Potency was “inactive”.

**Q.** With `CCc1nc(N)nc(N)c1-c1ccc(Cl)cc1` as the compound, how does the Potency read?
**A.** Its Potency is “inactive”.

**Q.** Which “activity change, negative = cytotoxicity” value does the source give for `O=CC(=O)c1ccccc1` here?
**A.** Its value is 2.55%.

**Q.** With `Cc1cc(=O)oc2cc(O)ccc12` as the compound, how does the Potency read?
**A.** Its Potency is “inactive”.

**Q.** For `CCCCCCc1ccc(O)cc1O`, which “activity change, negative = cytotoxicity” value is on record?
**A.** The value was -2.36% [at 35.3 µM].

**Q.** With `CC(O)(P(=O)(O)O)P(=O)(O)O` as the compound, how does the Potency read?
**A.** Its Potency is “inactive”.

**Q.** Which Potency does the source give for `NS(=O)(=O)c1cc2c(cc1Cl)NCNS2(=O)=O` here?
**A.** Its Potency is “inactive”.

**Q.** With `Nc1ccc([N+](=O)[O-])cc1O` as the compound, how does the “activity change, negative = cytotoxicity” value read?
**A.** The value was -1.94%.

**Q.** Which Potency does the source give for `CN(C)C(=O)Nc1ccc(Cl)c(Cl)c1` here?
**A.** The Potency was “inactive”.

**Q.** For `CNNCc1ccc(C(=O)NC(C)C)cc1`, which Potency is on record?
**A.** Its Potency is “inactive”.

**Q.** Which “activity change, negative = cytotoxicity” value does the source give for `NC(=O)n1c(O)c(C(=O)c2cccs2)c2cc(Cl)ccc21` here?
**A.** Its value is 20.7% [at 35.3 µM].

**Q.** For `CC/C(=C(\c1ccccc1)c1ccc(OCCN(C)C)cc1)c1ccccc1`, which Potency is on record?
**A.** The Potency was 24.8 µM (active) [middle of 4 runs].

**Q.** For `CN(C)CCOC(c1ccccc1)c1ccccc1`, which Potency is on record?
**A.** The Potency was “inactive”.

**Q.** For `O=C1OC2(c3ccccc31)c1cc(Br)c(O)c(Br)c1Oc1c2cc(Br)c(O)c1Br`, which Potency is on record?
**A.** The Potency was “inactive”.

**Q.** For `O=C1NC(=O)C(c2ccccc2)(c2ccccc2)N1`, which Potency is on record?
**A.** Its Potency is “inactive”.

**Q.** Which Potency does the source give for `Cc1ncc([N+](=O)[O-])n1C` here?
**A.** The Potency was “inactive”.

**Q.** Which Potency does the source give for `COc1ccc2cc(S(=O)(=O)N[C@H](CC(=O)N[C@H](Cc3ccc(CN4[C@H](C)CCC[C@@H]4C)cc3)C(=O)N(C)C(C)C)c3ccc4c(c3)OCO4)ccc2c1` here?
**A.** The Potency was 10.4 µM (active).

**Q.** For `CCCCOC(=O)c1ccc(O)cc1`, which Potency is on record?
**A.** The Potency was “inactive”.

**Q.** With `Nc1ccc(S(N)(=O)=O)cc1` as the compound, how does the Potency read?
**A.** The Potency was “inactive”.

**Q.** Which Potency does the source give for `O=c1[nH]cnc2c1ncn2[C@H]1CC[C@@H](CO)O1` here?
**A.** Its Potency is “inactive”.

**Q.** With `O=C(Nc1ncc([N+](=O)[O-])s1)c1cccs1` as the compound, how does the “activity change, negative = cytotoxicity” value read?
**A.** Its value is -24.2% [at 35.3 µM].

**Q.** With `COc1ccc(C(Cl)=C(c2ccc(OC)cc2)c2ccc(OC)cc2)cc1` as the compound, how does the Potency read?
**A.** Its Potency is “inactive”.

**Q.** For `Oc1ccccc1`, which Potency is on record?
**A.** The Potency was “inactive”.

**Q.** For `CCN(CC)C(=O)c1cccc(C)c1`, which Potency is on record?
**A.** The Potency was “inactive”.

**Q.** For `C=C1CC[C@H](O)C/C1=C\C=C1/CCC[C@]2(C)[C@@H]([C@H](C)CCCC(C)C)CC[C@@H]12`, which Potency is on record?
**A.** The Potency was 38.5 µM (active).

**Q.** For `CC1(C)O[C@@H]2C[C@H]3[C@@H]4CCC5=CC(=O)C=C[C@]5(C)[C@@]4(F)[C@@H](O)C[C@]3(C)[C@]2(C(=O)CO)O1`, which Potency is on record?
**A.** The Potency was “inactive”.

**Q.** With `CCCCC1(COC(=O)CCC(=O)O)C(=O)N(c2ccccc2)N(c2ccccc2)C1=O` as the compound, how does the Potency read?
**A.** The Potency was “inactive”.

**Q.** For `Cn1c(=O)c2c(ncn2C)n(C)c1=O`, which Potency is on record?
**A.** Its Potency is “inactive”.

**Q.** For `O=C(O)c1ccccc1`, which Potency is on record?
**A.** The Potency was “inactive”.

**Q.** For `CCCCC(CC)C(=O)O` (stereo not given), which Potency is on record?
**A.** Its Potency is “inactive”.

**Q.** With `Cc1cn([C@H]2C=C[C@@H](CO)O2)c(=O)[nH]c1=O` as the compound, how does the Potency read?
**A.** Its Potency is “inactive”.
